Reference: PubChem BioAssay (NCATS)
Inconclusive results are not listed. Entries that show only a call come without a potency. Values without a mark were called inactive. Active and inactive are the calls of the source. Calls come from the whole dose curve; as a rule, active = well fitted curve in the direction sought with a large enough effect; inconclusive = small, poorly fitted or top-dose-only effect, or another doubt; inactive = no such curve, though single readings can be large or run the other way.

Biological target: Nuclear receptor subfamily 1 group I member 3 (Homo sapiens) (UniProt Q14994)
Sequence (Q14994 whole entry, looked up): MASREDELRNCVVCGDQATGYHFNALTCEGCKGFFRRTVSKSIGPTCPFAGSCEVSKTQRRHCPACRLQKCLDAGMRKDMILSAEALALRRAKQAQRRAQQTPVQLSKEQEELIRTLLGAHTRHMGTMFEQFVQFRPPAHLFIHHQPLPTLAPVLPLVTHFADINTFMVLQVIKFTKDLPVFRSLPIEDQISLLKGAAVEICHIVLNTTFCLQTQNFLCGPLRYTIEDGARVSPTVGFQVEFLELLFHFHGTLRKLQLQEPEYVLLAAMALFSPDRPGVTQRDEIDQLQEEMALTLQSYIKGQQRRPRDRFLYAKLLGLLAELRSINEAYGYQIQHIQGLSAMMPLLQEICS
Experiment: Primary qHTS for antagonist of constitutive androstane receptor (CAR) against the NCATS DSHEA and TCM libraries (AID 1794836);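 for activity change, negative = inhibition: HepG2 cells stably expressing hCAR with CYP2B6 luciferase reporter stimulated by CITCO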
Details: CAR reporter cell assay, antagonist mode, luciferase; series mostly up to 40 µM
Description: Assay Development and Screening Technology Laboratory (ADST)
National Center for Advancing Translational Sciences (NCATS), Rockville, MD
National Institute of Health (NIH), Bethesda, Maryland
Dietary Supplements and Natural Products have minor oversight of their safety and efficacy. We assembled a collection of Dietary Supplements and Natural Products (DSNP) as well as Traditional Chinese Medicinal (TCM) Plant extracts, which were screened against an in vitro panel of assays, including a liver cytochrome p450 enzyme panel, CAR/PXR signaling pathways, and P-gp transporter assays, to assess their activity. This pipeline facilitated the interrogation of Natural Product-Drug Interaction (NaPDI) through prominent metabolizing pathways. In addition, we compared the activity profiles of the DSNP/TCM substances with those of an approved drug collection. Many of the approved drugs have well-annotated mechanisms of action (MOA) while the MOAs for most of the DSNP and TCM samples remain unknown. Based on the premise that compounds with similar activity profiles tend to share similar targets or MOA, we clustered the library activity profiles to identify overlap with the NCATS Pharmaceutical Collection to predict the MOAs of the DSNP/TCM substances. Overall, we highlight four significant bioactivity profiles (measured by p-values) as examples of this prediction.
To this end, we profiled both collections for potential CAR and/or PXR activity, employing a previously published 1536-well qHTS assay.
PROTOCOL TABLE (as described by Inglese J, Shamu CE and Guy RK. 2007)
SEQUENCE No. (e.g., 1, 2, 3, etc.); […] (e.g., Cells, Incubation, Reagent, etc.); VALUE; DESCRIPTION.
1; Cells; 4 uL; 1536-well white Greiner assay plate.
2; Incubation; 5 hours; 37C, 95% humidity, 5% CO2.
3; Compounds; 23 nL; Kalypsis pin tool (Wako USA) equipped with 1536-well pin head to transfer to the assay plates.
4; Reagent; 1 uL; 48 uM CITCO (final concentration).
5; Incubation; 24 hours; 37C, 5% CO2.
6; Detection Reagent 1; 1 uL; CellTiter-Fluor (Promega).
7; Incubation; 1 hour; 37C, 5% CO2.
8; Detector 1; Fluorescence intensity; ViewLux plate reader (excitation 405 nm, emission 540 nm).
9; Detection Reagent 2; 4 uL; ONE-Glo Luciferase reagent (Promega).
10; Incubation; 30 min; room temperature.
11; Detector 2; Luminescence intensity; ViewLux.
NOTES (numbers refer to Sequence numbers above)
1. 4 uL of HepG2-CYP2B6-hCAR cells at 6.25 x 10^5 cells/mL (2,500 cells/well) were dispensed using a Multidrop Combi dispenser in tissue culture-treated 1536-well white assay plates (Greiner Bio-One) in the same culture media, without geneticin and blasticidin included.
2. Plates were incubated for 5 hours at 37C, 95% humidity, and 5% CO2 to allow for cell attachment.
3. Compounds (final concentrations of most substances ranged from 15.6 nM to 31.9 uM), positive control (for antagonist mode: PK11195 with a final concentration range 2.8 nM to 92 uM), and toxicity control tetraoctyl ammonium bromide (final concentration of 92 uM) were transferred (23 nL) via pintool (Wako Automation).
4. After compound transfer, plates were dispensed with 1 uL of the known hCAR agonist 6-(4-Chlorophenyl)imidazo[2,1-b][1,3]thiazole-5-carbaldehyde O-(3,4-dichlorobenzyl)oxime (CITCO, final concentration of 48 uM) in the antagonist mode using a BioRAPTR FRDTM.
6. 1 uL of CellTiter-Fluor (Promega, Madison, Wisconsin) was added using a BioRAPTR FRDTM.
8. Fluorescence intensity (Ex/Em = 405 nm/540 nm) is obtained using the ViewLux plate reader to determine cell viability.
9. 4 uL of ONE-Glo Luciferase reagent (Promega) was added to each well using the BioRAPTR FRDTM,
10. Luminescence intensity is read using the ViewLux detector.
Potency is the fitted concentration of half-maximal effect.

Structure (SMILES)	Potency	activity change, negative = inhibition
CCCCCC/C=C\CCCCCCCC(=O)O	inactive	–
CC(C)=CCC[C@](C)(O[C@@H]1O[C@H](CO)[C@@H](O)[C@H](O)[C@H]1O)[C@H]1CC[C@]2(C)[C@@H]1[C@H](O)C[C@@H]1[C@@]3(C)CC[C@H](O)C(C)(C)[C@@H]3[C@@H](O[C@@H]3O[C@H](CO)[C@@H](O)[C@H](O)[C@H]3O)C[C@]12C	inactive	–
N#CC(O[C@@H]1O[C@H](CO[C@@H]2O[C@H](CO)[C@@H](O)[C@H](O)[C@H]2O)[C@@H](O)[C@H](O)[C@H]1O)c1ccccc1 (stereo not given in full)	inactive	–
COC1=C[C@@]23CCN(C)[C@H](Cc4ccc(OC)c(O)c42)C3=CC1=O	inactive	–
CC(C)=CCC/C(C)=C/CC/C(C)=C/CC/C(C)=C/CC1=C(C)C(=O)c2ccccc2C1=O	inactive	–
CC(C)(O)[C@@H]1CC[C@](C)([C@@H]2[C@H](O)C[C@]3(C)C4C[C@@H](O[C@H]5O[C@@H](CO)[C@H](O)[C@@H](O)[C@@H]5O)C5C(C)(C)[C@H](O[C@H]6OC[C@H](O)[C@@H](O)[C@@H]6O)CC[C@]56CC46CC[C@@]23C)O1 (stereo not given in full)	inactive	–
O=C(/C=C/c1ccc(O)c(O)c1)O[C@H]1[C@H](O)C[C@](O)(C(=O)O)C[C@H]1OC(=O)/C=C/c1ccc(O)c(O)c1	inactive	–
C[C@@H]1CC[C@]2(C)CC[C@]3(C)C(=CC(=O)C4[C@@]5(C)CC[C@@H](O)[C@](C)(C(=O)O)C5CC[C@]43C)C2[C@H]1C (stereo not given in full)	inactive	–
Oc1cccc(O)c1O	inactive	–
CC(C)=CCCC(C)(OC1OC(COC2OC(CO)C(O)C2O)C(O)C(O)C1O)C1CCC2(C)C1C(O)CC1C3(C)CCC(OC4OC(CO)C(O)C(O)C4OC4OC(CO)C(O)C(O)C4O)C(C)(C)C3CCC12C (stereo not given)	inactive	–
C=C[C@H]1CN2CCc3c([nH]c4ccccc34)[C@H]2C[C@@H]1/C(=C\OC)C(=O)OC	inactive	–
O=c1ccc2ccc(O)cc2o1	inactive	–
CC[C@@H]1CN2CC[C@]3(C(=O)Nc4ccccc43)[C@@H]2C[C@@H]1/C(=C\OC)C(=O)OC	3.98 µM (active)	–
C=C1C[C@@]23CC[C@H]4[C@](C)(CCC[C@]4(C)C(=O)O[C@@H]4O[C@H](CO)[C@@H](O)[C@H](O)[C@H]4O)[C@@H]2CC[C@]1(O[C@H]1O[C@@H](CO)[C@H](O)[C@@H](O)[C@@H]1O)C3	inactive	–
CCC(/C=C/[C@@H](C)[C@H]1CCC2C3CC=C4C[C@@H](O)CC[C@]4(C)C3CC[C@@]21C)C(C)C (stereo not given in full)	inactive	–
O=c1cc(-c2ccc(O)cc2)oc2cc(O[C@H]3OC(CO)C(O)C(O)C3O)cc(O)c12 (stereo not given in full)	inactive	–
O=C(OCC1=C[C@@H](O)[C@@H]2C=CO[C@@H](O[C@@H]3O[C@H](CO)[C@@H](O)[C@H](O)[C@H]3O)[C@H]12)c1ccc(O)cc1	inactive	–
CCCCC[C@H](O)CC(=O)CCc1ccc(O)c(OC)c1	inactive	–
COc1ccc2ccc(=O)oc2c1	inactive	–
CCCCCCCC/C=C\CCCCCCCCCCCCCC(=O)O	inactive	–

Structure (SMILES)	Potency	activity change, negative = inhibition
O=C(/C=C/c1ccc(O)c(O)c1)O[C@@H]1CC(O)(C(=O)O)C[C@@H](OC(=O)/C=C/c2ccc(O)c(O)c2)C1O (stereo not given in full)	inactive	–
CC(C)=CCC/C(C)=C/C=C/C(C)=C/C=C/C(C)=C/C=C/C=C(C)/C=C/C=C(C)/C=C/C=C(\C)CCC=C(C)C	inactive	–
CCCCCCCC/C=C/CCCCCCCCCC(=O)O	inactive	–
Cc1ncc(COP(=O)(O)O)c(C)c1O	inactive	–
C[S+](CC[C@H](N)C(=O)O)C[C@H]1O[C@@H](n2cnc3c(N)ncnc32)[C@H](O)[C@@H]1O (stereo not given in full)	inactive	–
COC1=C(OC)C(=O)C(C/C=C(\C)CC/C=C(\C)CC/C=C(\C)CC/C=C(\C)CC/C=C(\C)CC/C=C(\C)CC/C=C(\C)CC/C=C(\C)CC/C=C(\C)CCC=C(C)C)=C(C)C1=O	inactive	–
O=c1c(O[C@@H]2O[C@H](CO)[C@H](O)[C@H](O)[C@H]2O)c(-c2ccc(O)c(O)c2)oc2cc(O)cc(O)c12	inactive	–
CCCCCCCCC/C=C/C(=O)CCc1ccc(O)c(OC)c1	inactive	–
COC(=O)C1=CO[C@@H](C)[C@H]2CN3CCc4c([nH]c5ccccc45)[C@@H]3C[C@H]12	inactive	–
C=C1CC[C@H](O)CC1=C/C=C1\CCC[C@]2(C)[C@@H]([C@H](C)/C=C/[C@H](C)C(C)C)CC[C@@H]12	inactive	–
O=C(O)[C@H]1O[C@@H](Oc2c(-c3ccc(O)c(O)c3)oc3cc(O)cc(O)c3c2=O)[C@H](O)[C@@H](O)[C@@H]1O	inactive	–
CC(C)=CCC[C@](C)(O[C@@H]1O[C@H](CO[C@@H]2O[C@H](CO)[C@@H](O)[C@H](O)[C@H]2O)[C@@H](O)[C@H](O)[C@H]1O)C1CC[C@]2(C)[C@@H]1[C@H](O)CC1[C@@]3(C)CC[C@H](O[C@@H]4O[C@H](CO)[C@@H](O)[C@H](O)[C@H]4O[C@@H]4O[C@H](CO)[C@@H](O)[C@H](O)[C@H]4O)C(C)(C)[C@@H]3CC[C@]12C (stereo not given in full)	–	-31.6% [at 8.32 µM]
CC/C=C\C/C=C\C/C=C\C/C=C\C/C=C\C/C=C\CCC(=O)O	inactive	–
C=C(C)C(CC=C(C)C)CC12CC(CC=C(C)C)C(C)(C)C(CC=C(C)C)(C(=O)/C(=C(\O)c3ccc(O)c(O)c3)C1=O)C2=O (stereo not given)	inactive	–
C=C1C[C@@]23CC[C@H]4[C@@](C)(CCC[C@@]4(C)C(=O)O[C@@H]4O[C@H](CO)[C@@H](O)[C@H](O)[C@H]4O[C@@H]4O[C@H](CO)[C@@H](O)[C@H](O)[C@H]4O)[C@@H]2CC[C@]1(O[C@@H]1O[C@H](CO)[C@@H](O)[C@H](O)[C@H]1O[C@@H]1O[C@H](CO)[C@@H](O)[C@H](O)[C@H]1O)C3	inactive	–
O=C(OC[C@H]1O[C@@H](OC(=O)c2cc(O)c(O)c(O)c2)[C@H](OC(=O)c2cc(O)c(O)c(O)c2)[C@@H](OC(=O)c2cc(O)c(O)c(O)c2)[C@@H]1OC(=O)c1cc(O)c(O)c(O)c1)c1cc(O)c(O)c(O)c1	inactive	–
Cc1ccc(C(C)C)cc1	inactive	–
Oc1cc(O)c2c(c1)O[C@@H](c1cc(O)c(O)c(O)c1)[C@H](O)C2	inactive	–
CC[C@H](CC[C@@H](C)[C@H]1CCC2C3CCC4C[C@@H](O)CC[C@]4(C)C3CC[C@@]21C)C(C)C (stereo not given in full)	inactive	–
CC[C@H](CC[C@@H](C)[C@H]1CC[C@H]2[C@@H]3CC=C4C[C@@H](O)CC[C@]4(C)[C@H]3CC[C@]12C)C(C)C	inactive	–
